Hits are enriched below; roughly 4.1% of the tested compounds scored in any of these assays.
hgDAF12 agonist: agonists of H. glycines DAF-12 nuclear receptor. HEK293 GAL4-hgDAF12 UAS-luciferase reporter, agonist luminescence; normalized to butyrate control. activation, % at 6.8 µM. hit rate 1.8% among 370,000. AID 687014;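 active = activation above a cutoff set at the mean of all screened compounds plus 3 SD, cut at about 10% in these data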
ssDAF12 agonist: activates DAF-12 receptor from parasite S. stercoralis. activation, % at 6.8 µM. hit rate 1% among 370,000. HEK293 ssDAF-12/GRIP1 lit1-tk-luc reporter, luminescence; % of 3 µM dafachronic acid response. AID 652126;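 active = activation above the mean over all tested compounds plus 3 SD, cut at about 0.9% in these data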
hcDAF12 agonist: activates DAF-12 receptor from parasite H. contortus. HEK293 hcDAF-12 lit1-tk-luc reporter, luminescence; 0% DMSO, 100% Δ7-dafachronic acid. activation, % at 6.8 µM. hit rate 1.4% among 370,000. AID 652067;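 active = activation above the mean of all tested compounds plus 3 SD, cut at about 5.5% in these data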
DAX1 inh-1: inhibits human nuclear receptor DAX1 | inhibition, % at 6.75 µM | HEK293 Gal4-DAX1 luciferase reporter, luminescence | AID 504766 | hit rate 0.99% among 340,000 | P51843;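 active = inhibition above the mean over all tested compounds plus 3 SD, cut at about 4.2% in these data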;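 note: inhibition shows as a rise in luminescence from relieved DAX1 repression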
Target sequence (P51843 207-470 limits assumed): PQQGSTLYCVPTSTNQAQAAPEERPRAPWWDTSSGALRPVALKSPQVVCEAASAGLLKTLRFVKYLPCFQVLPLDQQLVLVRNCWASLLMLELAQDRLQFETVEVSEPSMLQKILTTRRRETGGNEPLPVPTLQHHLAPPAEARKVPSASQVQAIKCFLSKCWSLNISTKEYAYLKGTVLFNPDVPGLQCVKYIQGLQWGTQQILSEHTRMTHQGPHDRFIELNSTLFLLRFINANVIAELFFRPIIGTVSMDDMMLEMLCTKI
DAX1 inh-2: DAX1 (NR0B1) inhibition, primary screen; HEK293T StAR-luciferase reporter, SF-1/DAX-1 repression relief; hit rate 1.1% among 370,000; inhibition, % at 6.8 µM;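 active = inhibition above the mean over all tested compounds plus 3 SD, cut at about 3.6% in these data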;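 note: higher inhibition means more luminescence from relief of DAX-1 repression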
Of the large screens only hits and unclear results are named; the others gave an inactive call.

CCOc1cc(C(=O)Nc2cccc(C(C)=O)c2)ccc1OCC(=O)N1CCCCC1	none
Cc1ccc(-c2nc3cc(C)c(Br)c(C)n3c2CC(C)(C)C)cc1	ssDAF12 agonist 1.5, hcDAF12 agonist 6.5 (no result: DAX1 inh-1)
CCOC(=O)[C@@]12CCC3=C1N(CCC3)C(=O)[C@H](CC(=O)NCc1cccs1)C2	none (no result: DAX1 inh-1)
O=C(Cc1nnc(NC(=O)Nc2ccc(F)cc2)s1)Nc1ccccc1	ssDAF12 agonist 1.1
C=C(C)CNC(=O)c1ccc2nc(Cc3ccc(OC)cc3)oc2c1	hgDAF12 agonist 13, DAX1 inh-1 6.3
Oc1oc(-c2ccccc2)nc1/C=N/c1nccs1	none
COC(=O)[C@]12C[C@H](CC(=O)N3CCOCC3)C(=O)N(Cc3ccc(Cl)cc3Cl)C1=C[C@H](C(C)(C)C)O[C@@H]2C	none (no result: DAX1 inh-1)
Nc1ccccc1-c1nnc(-c2ccccc2N)n1N	ssDAF12 agonist 2.0, hcDAF12 agonist 6.0
CCOc1ccc(-n2c(=O)c3c4c(sc3n(CC(=O)NCC3CCCO3)c2=O)CCCC4)cc1 (stereo unspecified)	none
CCOc1cc(-c2nc3ccccc3s2)ccc1O	hgDAF12 agonist 11
C=CCC1(CC=C)CCCN1C(=O)c1ccc2oc(CCCC)nc2c1	hgDAF12 agonist 12, hcDAF12 agonist 6.3, DAX1 inh-1 4.9
O=C(OCC(=O)N1CCCCC1)c1c[nH]c2ccccc12	none
CC1(C)CC(=O)N(CC(=O)N2CCN(c3ccc(F)cc3)CC2)c2ccccc2S1(=O)=O	none (no result: DAX1 inh-1)
CCC(=O)c1ccc(OCC(=O)Nc2nc(-c3cccnc3)cs2)cc1	none
CCc1cc2c(nc1CC)CCCN2S(=O)(=O)c1ccc(C(F)(F)F)cc1	none (no result: DAX1 inh-1)
COc1ccc(-c2nnc(-c3ccc(C)cc3)o2)cc1	none
Cc1csc(NC(=O)c2ccc(C)o2)n1	hgDAF12 agonist 12
COC(=O)c1ccc2nc(-c3ccc(C)cc3)c(Cc3ccccc3)n2c1	none (no result: DAX1 inh-1)
COc1cccc(NC(=O)COC(=O)c2c(F)cccc2F)c1	none
O=C(COC(=O)c1cccc(-n2cnnn2)c1)Nc1c(Cl)cccc1C(F)(F)F	DAX1 inh-2 3.9
CC(C)CN1C(=O)C[C@@]2(C(=O)N(C)c3ccc(NC(=O)C(C)(C)C)cc32)C1c1ccccc1 (stereo partly specified)	none (no result: DAX1 inh-1)
Cc1cc(C(=O)CN2C(=O)NC3(CCCCC3)C2=O)c(C)n1Cc1ccc2c(c1)OCO2	none
Cc1ccc(C(=O)N/N=C/c2cccnc2)cc1Cl	ssDAF12 agonist 1.7
C/C(CC(=O)Nc1ccc2c(c1)OCCO2)=N\NC(=O)c1cccc(O)c1	DAX1 inh-1 6.4
S=c1[nH]nc(-c2n[nH]c3c2CCC3)n1N=Cc1ccc(Br)s1	none (no result: DAX1 inh-1)
Cc1ccccc1-c1cc(=O)c2ccccc2o1	none
COc1ccc(C(=O)CSc2nnc(-c3ccc(C)cc3)o2)cc1	none
COc1ccc2cc(C(=O)NCCCN3CCCC3=O)[nH]c2c1	hcDAF12 agonist 6.2
CN1CCN(NC(=O)CN2C(=O)S/C(=C\c3c(Cl)cccc3Cl)C2=O)CC1	DAX1 inh-1 5.2
Cc1ccc(/C=C/C(=O)Nc2ccncc2)o1	none
COc1ccccc1NC(=O)CCC(=O)N/N=C(/C)c1ccc(C)cc1	DAX1 inh-1 8.4
CCCN(Cc1cc(=O)[nH]c2ccccc12)C(=O)CC	none
CC#CC(=O)N[C@H]1CC[C@@]23CCCN2C(=O)CCC[C@H]3[C@H]1C	none (no result: DAX1 inh-1, DAX1 inh-2)
O=C(Nc1ccccc1C(F)(F)F)OCCN1C(=O)CCC12CCC(c1ccccc1)CC2 (stereo unspecified)	none (no result: DAX1 inh-1)
CC(C(=O)N1CCN(c2ccccc2)CC1)N1C(=O)C2CC=CCC2C1=O (stereo unspecified)	DAX1 inh-1 5.0
COc1ccc(-c2nc(CC(=O)O)cs2)cc1	none
COc1cc(Nc2c3ccccc3nc3ccccc23)cc(OC)c1OC	hcDAF12 agonist 5.7
COc1cc(NC(=O)C(C)C)ccc1NC(=O)c1cc2ccccc2o1	DAX1 inh-1 6.1
CN(C)S(=O)(=O)N1CCc2ccccc2C1	DAX1 inh-1 4.3
CC(C)C[C@H]1COc2cccc(F)c2S(=O)(=O)N1	none (no result: DAX1 inh-1)
C[C@@H]1CN(c2ccc(N3CCN(C(=O)OC(C)(C)C)C[C@@H]3C)cc2C#N)C[C@H](C)O1	none (no result: DAX1 inh-1)
COc1ccc(NC(=O)Nc2ccc(Br)c(C)c2)cc1	DAX1 inh-1 4.9
CC(C)CCN(C)C1CCN(C(=O)Nc2ccccc2)CC1	none (no result: DAX1 inh-1)
CC(C)CCOCC(=O)Nc1cccc(C(=O)O)c1	hgDAF12 agonist 12.0
COc1ccc(-c2cc3nc(CCl)[nH]c(=O)c3s2)cc1	hgDAF12 agonist 12, hcDAF12 agonist 5.9
CN=c1scc(-c2ccc(F)cc2)n1/N=C/c1ccc(O)c(O)c1	hcDAF12 agonist 6.3
O=C(Nc1ccc(F)cc1)OCc1cn(Cc2c(F)cccc2F)nn1	none (no result: DAX1 inh-1)
c1cncc(Nc2nc(-c3ccncc3)cs2)c1	none
C[C@H]1[C@@H](NC(=O)Cc2ccsc2)CC[C@@]23CCCN2C(=O)CCC[C@@H]13	ssDAF12 agonist 2.6 (no result: DAX1 inh-1, DAX1 inh-2)
Cc1cc(C)cc(Nc2ncc3c(n2)CCCC3=O)c1	DAX1 inh-2 3.9
CCN(Cc1ccccc1)C(=O)C1CCCN(c2ncccn2)C1 (stereo unspecified)	none (no result: DAX1 inh-1)
CC1(C)C=Cc2ccc(O)c(C(=O)/C=C/c3ccccc3)c2O1	none (no result: DAX1 inh-1, DAX1 inh-2)
O=c1oc2ccc3ccccc3c2cc1-c1nnc(-c2cccs2)o1	hgDAF12 agonist 11
COc1cccc(C2CC(c3ccccc3)Nc3ncnn32)c1 (stereo unspecified)	none
CN(C)c1ccc(C(=O)OCC(=O)N2CCCC2)cc1	ssDAF12 agonist 0.9
COc1ccc2nc(SCC(=O)N3CCNC3=O)[nH]c2c1	hgDAF12 agonist 11.5
CCC(=O)c1ccc(OCC(=O)Nc2nc(C)cs2)cc1	hgDAF12 agonist 12
CCOC(=O)COc1c(Br)cc(/C=C2\SC(=O)N(CC(=O)N3CCCC3)C2=O)cc1OC	DAX1 inh-1 4.7
CC(C)C[C@H]1CN(CCCC[C@@H]2CNC(=O)C(=O)N2CC2CCCCC2)C(=O)C(=O)N1Cc1ccccc1	hgDAF12 agonist 11 (no result: DAX1 inh-1)
COC(=O)[C@H](Cc1ccccc1)N1CC(N2CCCC2)CS1(=O)=O (stereo partly specified)	none (no result: DAX1 inh-1)
COc1cccc(C(=O)NC2=NCCS2)c1	hgDAF12 agonist 11
COCCN(C(=S)Nc1cccc(C)c1C)C(C)c1ccco1 (stereo unspecified)	DAX1 inh-1 8.3
CN1CCCCC(NC(=O)CCl)C1=O (stereo unspecified)	none (no result: DAX1 inh-1)
